PubChem BioAssay AID662 (National Center for Advancing Translational Sciences (NCATS), 2007)
The campaign covered roughly 71,000 compounds. About 1,800 (2.5%) were called active. About 26% were inconclusive and are not listed. Calls come from the whole dose curve; as a rule, active = well fitted activation curve with a large enough effect in the signal ratio, with a control signal flat (not every such curve was filed as active); inconclusive = small, poorly fitted or top-dose-only effect, or effect the other way, or a change in a side signal; inactive = flat fitted curve, though single readings scatter; the % refers to the signal ratio. Shown is part of a subset that was picked to be rich in actives. Entries that show only a call come without a potency.

Assay: Cell signaling CRE-BLA (Fsk stim)
Details: CHO CRE-bla reporter (cAMP response element driving beta-lactamase), forskolin EC10, beta-lactamase ratio; series mostly up to 38.2 µM
Text: NIH Molecular Libraries Screening Centers Network [MLSCN]
NIH Chemical Genomics Center [NCGC]
Assay Provider: Marshall W. Nirenberg, U.S. National heart lung & blood institute
Memories persist for different lengths of time, from seconds or minutes to a lifetime. There are two kinds of memory: short-term memory (STM) and long-term memory (LTM). STM lasts for minutes to hours, which maybe mediated by modifications of molecules involved in synaptic functions. LTM lasts for days or longer, and may be due to the formation of new synapses or restructuring of existing synapses. LTM, but not STM, requires gene transcription and synthesis of proteins. CREB (cyclic-AMP Responsive Element Binding Protein) is one of the candidates plays an important role for enhancement of some types of LTM. CREB, a family of transcription factors, regulates the transcription of genes containing cAMP Responsive Elements (CRE). CRE is a nucleotide sequence often found in the promoter regions of genes that are binding sites for CREB.
Using a beta-lactamase reporter-gene under control of cAMP responsive element, a cell-based assay [CellSensor(TM) CRE-bla CHO developed by Invitrogen Corp.] was used to measure forskolin-induced signaling. Library compounds were measured for their ability to modulate positively or negatively the action of EC10 NKH 477, a water soluble forskolin, on reporter gene activity. Compounds were screened in a titration series in 1536-well format. Positive and negative modulators were identified based on the AC50 values derived from the screening data.
NCGC Assay Protocol Summary
2000 cells/5uL in Opti-MEM medium containing 0.5% dialyzed FBS, 0.1 mM NEAA, 1 mM sodium pyruvate and 10 mM HEPES was dispensed into 1536-well plates and cells were cultured at 37 degrees Celsius overnight. […] And then the plates were incubated at 37 degrees Celsius for 3 hours. 1 uL of CCF4-dye mixture was added to each well. After incubated at room temperature for 2 hours the plates were measured on an EnVision plate reader at Excitation 405nm, Emission1=460nm and Emission 2=530nm. The %Activity was determined from the ratio of 460nm/530nm.
Keywords: NIH Roadmap, MLSCN, MLSMR, qHTS, NCGC, CRE, beta-lactamase reporter-gene assay.
Potency is the fitted concentration of half-maximal effect.

Compound | Potency
N[C@H](Cc1o[nH]c(=O)c1Cl)C(=O)O | inactive
ClC(Cl)=C(Cl)C(Cl)=C(Cl)Cl | inactive
O=C(c1cc2nc(-c3ccccc3)cc(-c3ccccc3)n2n1)N1CCC2(CC1)OCCO2 | 2.51 µM (active)
COc1ccc(S(=O)(=O)NCc2ccc(C(=O)N3CCC4(CC3)OCCO4)cc2)cc1 | inactive
C[C@@]1([C@@H](NP(=O)(c2ccccc2)c2ccccc2)c2ccccc2)C[C@H]1CCO | inactive
Cc1cc(-c2ccc(N)c(C)c2)ccc1N | inactive
CCCCCCN=C(CC)c1c(O)n(CCCC)c(=O)[nH]c1=O | 10 µM (active)
O=C(c1cc(S(=O)(=O)N2CCOCC2)ccc1F)N1CCC2(CC1)OCCO2 | inactive
CCC(=NCCCO)c1c(O)n(-c2ccc(OC)cc2)c(=O)[nH]c1=O | inactive
ClC(Cl)(Cl)c1ccccc1 | inactive
